GalR3 antagonist: blocks the human galanin receptor 3; HEK293 GalR3-CNG cAMP membrane potential fluorescence; galR3 body fused to GalR1 C-terminus; inhibition, % at 3 µM; 0.44% of 360,000 active;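 active = inhibition above the screen-wide average plus 3 SD, cut at about 13% in these data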;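 also: forskolin and galanin both at EC90 stimulate the cells; cAMP rise reported by CNG channel membrane potential dye signal; 0% = forskolin plus galanin with DMSO and 100% = forskolin alone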
Target sequence (O60755 1-299 limits assumed): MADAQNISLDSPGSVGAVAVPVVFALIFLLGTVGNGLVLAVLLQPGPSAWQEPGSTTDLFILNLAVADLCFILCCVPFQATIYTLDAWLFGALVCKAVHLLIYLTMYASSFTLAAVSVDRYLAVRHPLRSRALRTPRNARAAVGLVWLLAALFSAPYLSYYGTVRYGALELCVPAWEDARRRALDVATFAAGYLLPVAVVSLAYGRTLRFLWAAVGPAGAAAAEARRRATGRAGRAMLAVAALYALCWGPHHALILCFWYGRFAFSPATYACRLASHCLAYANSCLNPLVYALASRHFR
NR2F2 inh: NR2F2 (human) inhibition, primary screen | AID 686940 | HEK293T NGFI-A luciferase reporter, luminescence | inhibition, % at 8.6 µM | 0.7% of 370,000 active | P24468;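 active = inhibition above a per-plate cutoff, mean inhibition of test wells between control levels plus 3 SD, cut at about 38% in these data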;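 also: cells cotransfected with COUP-TFII expression vector driving the NGFI-A reporter; 0% = median of COUP-TF2 test wells and 100% = reporter-only cells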
Target sequence (P24468 whole entry, looked up): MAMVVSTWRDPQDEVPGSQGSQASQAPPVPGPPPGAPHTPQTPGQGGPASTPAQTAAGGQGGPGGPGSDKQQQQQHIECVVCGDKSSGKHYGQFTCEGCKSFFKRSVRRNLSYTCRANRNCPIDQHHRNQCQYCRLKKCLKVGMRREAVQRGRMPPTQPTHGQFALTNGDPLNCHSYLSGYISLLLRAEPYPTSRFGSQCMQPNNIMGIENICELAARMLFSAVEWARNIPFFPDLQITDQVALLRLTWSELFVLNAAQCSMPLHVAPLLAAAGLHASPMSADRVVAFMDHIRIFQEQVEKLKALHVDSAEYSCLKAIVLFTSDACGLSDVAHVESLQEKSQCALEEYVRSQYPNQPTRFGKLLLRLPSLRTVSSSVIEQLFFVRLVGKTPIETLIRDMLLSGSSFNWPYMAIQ
Env fusion inh: inhibitors of HIV Env-mediated cell fusion. HeLa-JRFL Env/CEM21 cell fusion, luciferase. inhibition, % at 12.3 µM. 1.1% of 360,000 active. AID 651610;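 active = mean replicate inhibition score of at least 50 and every replicate individually at or above 50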;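 also: 0% = plate neutral controls and 100% = maraviroc near 300 nM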
aDG glyco act: alpha-DG glycosylation activation; Pro5-aDG cells, alpha-DG glycosylation AlphaScreen (IIH6); 0% Pro5, 100% B10-LARGE cell signal; activation, % at 10 µM; 0.22% of 360,000 active; AID 624168;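 active = activation of at least 8% versus controls, or a plate z-score of at least 8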;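 also: Pro5 are CHO cells carrying HIG-tagged alpha-DG that lacks glycosylation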
Gli-Sufu antag: blocks Gli-Sufu signaling in a luciferase reporter; 0.74% of 340,000 active; inhibition, % at 5 µM; Sufu-KO-LIGHT fibroblasts, Gli luciferase reporter luminescence;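 active = inhibition above about 55%, limit read from the data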;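 also: 0% = DMSO-treated cells and 100% = wells with medium but no cells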
Gli-Sufu confirm: Gli-SUFU antagonism confirmation, single concentration; shares compounds with Gli-Sufu antag; Sufu-KO-LIGHT cells, Gli luciferase reporter, luminescence; inhibition, % at 5 µM; 40% of 2,500 active;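 active = mean inhibition at 5 µM reaching about 45%, limit read from the data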;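 also: plate controls were DMSO-treated cells for no effect and wells lacking cells for full effect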
SufuKO cytotox: cytotoxicity counter-screen for Gli-SUFU antagonists | shares compounds with Gli-Sufu antag | Sufu-KO-LIGHT cells cytotoxicity, ATP luminescence | cytotoxicity, % at 5 µM | 32% of 2,500 active | AID 651994;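 active = mean cytotoxicity at 5 µM above about 25%, limit read from the data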;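 also: cells exposed to compound overnight for roughly 16 to 18 hours; plate controls were DMSO wells with cells for no effect and medium without cells for full effect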
Wnt3a cs: inhibits Wnt3a reporter, counter-screen for Gli-SUFU antagonists; shares compounds with Gli-Sufu antag; Wnt-LIGHT cells, Wnt3a-driven luciferase reporter, luminescence; inhibition, % at 6.25 µM; 20% of 2,500 active; AID 651995;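 active = mean inhibition above about 25%, limit read from the data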
Numbers without * were called inactive; u = inconclusive; x = no result given; [ ] = another dose, or the depositor's remark. Sampled rows, rich in hits. Any-hit rate of the full collection: about 2.1%.

SMILES	GalR3 antagonist	NR2F2 inh	Env fusion inh	aDG glyco act	Gli-Sufu antag	Gli-Sufu confirm	SufuKO cytotox	Wnt3a cs
O=C(C[C@H]1CC[C@H](NC(=O)c2cccc(F)c2)[C@@H](CO)O1)NCc1ccc(Oc2ccccc2)cc1	x	x	14.0[16.7 µM]	x	x	x	x	x
Cn1cnc(S(=O)(=O)N2C[C@H](O)COC[C@H]3O[C@@H](CC(=O)NCc4cccc(F)c4)CC[C@@H]32)c1	x	x	-16.2[16.7 µM]	x	x	x	x	x
COc1ccc(S(=O)(=O)N(C)C[C@@H]2Oc3ccc(NS(=O)(=O)c4c(C)noc4C)cc3CC(=O)N([C@H](C)CO)C[C@H]2C)cc1	x	x	1.3[16.7 µM]	x	x	x	x	x
COc1ccc(-c2cn(CC[C@@H]3CC[C@H](NC(=O)NC(C)C)[C@H](CO)O3)nn2)cc1	x	x	-4.3[16.7 µM]	x	x	x	x	x
COc1cccc(S(=O)(=O)N(C)C[C@@H]2Oc3ncc(C#CC(C)(C)O)cc3C(=O)N([C@H](C)CO)C[C@@H]2C)c1	x	x	0.3[16.7 µM]	x	x	x	x	x
CCCCCOc1ccc(Br)cc1/C(C)=N/NC1=NCCN1	-4.3	-61.0	-47.8	-0.3	38.3	x	x	x
Cc1ccc(C)c(N2CC(O)(c3cccs3)[N+]3=C2CCCC3)c1 (stereo not given)	-3.7	-9.2	2.5	-0.1	62.5*	50.0*	26.5*	-14.3
CS(=O)(=O)N1C[C@H](O)COC[C@H]2O[C@@H](CC(=O)NC3Cc4ccccc4C3)CC[C@@H]21	x	x	1.3[16.7 µM]	x	x	x	x	x
CN(Cc1ccccc1)C(=O)c1ccc(NC(=O)Cc2ccc(NC(=O)C3CCCN(C(=O)C4CCC4)C3)cc2)cc1 (stereo not given)	-7.5	10.4	-20.0	0.0	-1.2	x	x	x
O=C(Nc1ccc(Cl)c(S(=O)(=O)N2CCOCC2)c1)c1ccc2c(c1)OCCO2	-5.9	27.8	14.0	0.1	-17.0	x	x	x
CC[n+]1c(/C=C/N(C)c2ccccc2)oc2ccc(Cl)cc21	-4.0	-2.5	u	-0.1	79.1*	82.7*	26.8*	39.2*
O=c1c2ccccc2ncn1Cc1nc2ccccc2s1	-0.1	-1.4	x	-0.2	8.3	x	x	x
CCOC(=O)c1c(CC(C)C)csc1NC(=O)COC(=O)c1cc(OC)c(OC)cc1[N+](=O)[O-]	-3.4	11.4	10.0	-0.5	56.0*	31.7	16.8	-33.5
CCCNC(=O)N(C)C[C@H]1Oc2cc(-c3cccnc3)ccc2S(=O)(=O)N([C@@H](C)CO)C[C@H]1C	x	x	-5.5[16.7 µM]	x	x	x	x	x
O=C(NC1CCCC1)c1cc(COc2ccc3ncccc3c2)on1	x	x	x	0.6	53.9	63.2*	24.1	21.2
O=C([O-])c1cc(-c2ccccc2)cc(-c2ccccc2)[n+]1CCc1ccc(Cl)cc1	0.1	-10.4	21.0	-0.1	77.5*	67.3*	35.8*	-23.3
O=C(/C=C/NNC(=O)c1ccccc1)c1ccc([N+](=O)[O-])cc1	-6.7	-15.1	13.1	0.7	73.3*	33.9	27.7*	23.4
C[C@H]1CN([C@@H](C)CO)C(=O)c2cc(C#CC(C)(C)O)cnc2O[C@H]1CN(C)C(=O)CN(C)C	x	x	-6.2[16.7 µM]	x	x	x	x	x
O=C(COc1ccccc1)N1CCN(c2nnc(-c3ccccc3)c3ccccc23)CC1	-6.1	19.4	19.4	0.1	96.3*	31.8	3.2	1.3
CCN1CCN(Cc2ccc(NC(=O)c3ccc(C)c(NC(=O)c4nccn4C)c3)cc2C(F)(F)F)CC1	0.0	1.1	6.7	1.3	42.9	x	x	x
CCCC(=O)Nc1ccc2c(c1)OC[C@H](C)N(CC1CCCC1)C[C@@H](C)[C@H](OC)CN(C)C2=O	x	x	-15.7[16.7 µM]	x	x	x	x	x
CCN(CC)CCn1c(NCc2ccc(OC)cc2)nc2ccccc21	-3.9	-6.2	5.8	-0.4	55.8*	26.3	6.3	-18.4
CC1=NN(c2ccccc2)C(=O)/C1=C\N1CC(C)OC(C)C1 (stereo not given)	-7.2	1.2	-2.1	-0.1	97.8*	24.4	9.2	4.9
Cc1ccccc1NC(=O)NCCCCc1ccccc1	-3.3	-14.1	3.6	0.1	96.0*	6.1	22.9	-74.3
O=C1CC[C@@H](O)CCN1CC[C@H](Sc1ccc(Br)cc1)c1ccccc1	-2.3	10.4	-35.0	-0.2	-3.5	x	x	x
SMILES	GalR3 antagonist	NR2F2 inh	Env fusion inh	aDG glyco act	Gli-Sufu antag	Gli-Sufu confirm	SufuKO cytotox	Wnt3a cs
c1ccc(Nc2nc(NCC3CCCO3)c3ccccc3n2)cc1 (stereo not given)	1.8	36.2	22.4	-0.3	57.0*	45.1*	36.1*	27.7*
OCC1CCCN(c2nc(CN3CCCCC3)nc3scc(-c4ccccc4)c23)C1 (stereo not given)	-12.1	2.5	12.8	1.0	27.6	x	x	x
Cc1ccc2c(c1)C(=O)CC(O)(C(F)F)O2 (stereo not given)	-7.1	-4.6	-3.7	0.0	55.2*	11.2	-0.7	9.4
CC(=O)N[C@H]1C=C[C@@H](CC(=O)NCC2CCCCC2)O[C@@H]1CO	x	x	-21.1[16.7 µM]	x	x	x	x	x
O=C(N/N=C/c1cn(CCOc2ccccc2)c2ccccc12)c1ccncc1	1.9	12.7	-3.0	0.1	54.9	17.6	-0.8	13.6
COc1ccc(NS(=O)(=O)c2cccc(C(=O)NNC(=O)CNC(=O)c3ccccc3F)c2)cc1	-1.3	1.3	x	0.1	-10.0	x	x	x
COc1ccc(N2CCN(S(=O)(=O)c3ccc(OC)c(C(=O)N4CCCC4)c3)CC2)cc1	-10.0	-8.2	15.0	0.2	70.3*	9.5	15.9	-23.3
CC(C)=CCSc1nnc([C@@H](NC(=O)OC(C)(C)C)C(C)C)o1	-4.9	7.7	-64.4	0.8	60.0*	10.2	25.4*	-32.0
NC(=O)COc1ncnc2scc(-c3ccc(F)cc3)c12	4.9	5.2	-12.1	-0.1	54.2	14.4	11.7	-6.7
CCc1ccc(-n2cc(-c3ccc(F)cc3)[n+]3c2SCCC3)cc1	-0.7	35.1	46.9	-0.2	85.5*	89.6*	44.8*	32.9*
C[C@H]1CN([C@@H](C)CO)S(=O)(=O)c2ccc(-c3cccc(F)c3)cc2O[C@H]1CN(C)S(C)(=O)=O	x	x	22.9[16.7 µM]	x	x	x	x	x
O=CN1CCCN(C(=O)CC2C(=O)NCCN2Cc2cccc(Oc3ccccc3)c2)CC1 (stereo not given)	-5.5	24.4	2.6	-0.1	4.7	x	x	x
COc1ccc(NC(=O)Nc2ccc3c(c2)CC(=O)N([C@H](C)CO)C[C@H](C)[C@@H](CN(C)S(=O)(=O)c2cccs2)O3)cc1	x	x	4.1[16.7 µM]	x	x	x	x	x
O=C(C1CC1)N1CCN(c2ccnc3cc(Cl)ccc23)CC1	-2.0	22.5	48.5	0.4	32.2	x	x	x
C[C@@H]1CN([C@@H](C)CO)C(=O)c2cc(NS(C)(=O)=O)ccc2O[C@H]1CN(C)C(=O)Nc1cccc2ccccc12	x	x	8.6[16.7 µM]	x	x	x	x	x
O=C1/C(=C/c2ccccc2O)SC(=S)N1Cc1cccnc1	0.1	3.7	-9.7	-0.4	72.2*	31.5	8.9	-102.4
CN(C)S(=O)(=O)N1CCC(Oc2ccc(C(=O)NC3CCOC(C)(C)C3)cc2)CC1 (stereo not given)	-8.9	7.4	-6.6	-0.2	-3.8	x	x	x
